# Reference: PubChem BioAssay (EPA / NIEHS)
# Inconclusive results are not listed. Active and inactive are the calls of the source. How the source made its calls, unless noted: active means hit-call score of the fitted dose curve at least 0.9, where 1 is the maximum; inactive means score below 0.9.
# How the values were obtained:
# [1] = BSK_3C_Proliferation: Cell Proliferation Assessment in the BioMAP Diversity Plus: 3C Assay (AID 2283006); conditions: primary human endothelial cells (HUVEC);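 on AC50: potency may reflect either rise or fall in cell number versus DMSO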
# Method in brief: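 Subconfluent HUVEC (3C system) cultured with chemical; relative cell number read at 48 h by sulforhodamine B total-protein staining (0.1% SRB after 10% TCA fixation, 560 nm). Bidirectional fit relative to DMSO.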
# [2] = target: Peroxisome proliferator-activated receptor gamma (Homo sapiens) (UniProt P37231); assay: ATG_PPARg_TRANS: Attagene TRANS-FACTORIAL HepG2 Assay for human Peroxisome Proliferator-activated Receptor-gamma (PPARg) (AID 2283007; active means hit-call score of the fitted dose curve at least 0.9, where 1 is the maximum)
# Chain of Peroxisome proliferator-activated receptor gamma (Homo sapiens) (P37231 whole entry, looked up): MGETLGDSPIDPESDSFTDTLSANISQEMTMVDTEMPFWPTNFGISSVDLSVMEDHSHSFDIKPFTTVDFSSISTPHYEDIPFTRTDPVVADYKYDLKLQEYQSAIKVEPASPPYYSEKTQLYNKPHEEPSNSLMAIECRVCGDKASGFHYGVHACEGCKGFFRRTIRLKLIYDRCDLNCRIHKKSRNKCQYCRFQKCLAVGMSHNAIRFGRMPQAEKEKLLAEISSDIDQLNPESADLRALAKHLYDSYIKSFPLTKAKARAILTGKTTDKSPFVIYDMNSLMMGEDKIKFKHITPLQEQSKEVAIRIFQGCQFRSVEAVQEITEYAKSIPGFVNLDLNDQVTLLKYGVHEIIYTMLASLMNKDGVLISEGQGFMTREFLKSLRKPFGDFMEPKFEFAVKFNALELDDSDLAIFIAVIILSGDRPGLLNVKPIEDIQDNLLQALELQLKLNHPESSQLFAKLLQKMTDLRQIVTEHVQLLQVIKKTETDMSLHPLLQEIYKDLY
# Method in brief: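 Multiplexed reporter transcription units in HepG2, 24 h dosing, reporter transcripts quantified by fluorescent RT-PCR and capillary electrophoresis. Increase over DMSO scored.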
# [3] = target: Retinoic acid receptor RXR-alpha (Homo sapiens) (UniProt P19793); assay: ATG_RXRa_TRANS: Attagene TRANS-FACTORIAL HepG2 Assay for human Retinoid X Receptor alpha (RXRa) (AID 2283012; active means hit-call score of the fitted dose curve at least 0.9, where 1 is the maximum)
# Chain of Retinoic acid receptor RXR-alpha (Homo sapiens) (P19793 whole entry, looked up, the tested form may be a part): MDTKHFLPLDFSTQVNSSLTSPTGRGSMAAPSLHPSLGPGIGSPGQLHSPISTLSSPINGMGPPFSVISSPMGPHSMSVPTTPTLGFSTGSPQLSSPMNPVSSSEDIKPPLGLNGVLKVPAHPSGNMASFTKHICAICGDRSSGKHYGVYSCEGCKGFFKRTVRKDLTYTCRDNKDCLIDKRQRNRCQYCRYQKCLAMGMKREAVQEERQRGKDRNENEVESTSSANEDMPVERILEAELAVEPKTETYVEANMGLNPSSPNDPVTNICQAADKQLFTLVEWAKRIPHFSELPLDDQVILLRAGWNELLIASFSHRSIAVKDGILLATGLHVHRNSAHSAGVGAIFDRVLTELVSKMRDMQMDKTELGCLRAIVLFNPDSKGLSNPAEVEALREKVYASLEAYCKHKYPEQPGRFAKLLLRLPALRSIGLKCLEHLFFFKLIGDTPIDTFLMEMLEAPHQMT
# Method in brief: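 HepG2 cells transiently transfected with GAL4-UAS reporter units and chimeric RXRa-Gal4 protein, treated 24 h. Reporter mRNA measured by RT-PCR, fluorescent labelling, HpaI digestion and capillary electrophoresis. Induction fitted against DMSO.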
# [4] = target: human Retinoid X Receptor beta (RXRb), RXRB (gene 6257) (UniProt P28702); assay: ATG_RXRb_TRANS: Attagene TRANS-FACTORIAL HepG2 Assay for human Retinoid X Receptor beta (RXRb) (AID 2283013; active means hit-call score of the fitted dose curve at least 0.9, where 1 is the maximum)
# Chain of human Retinoid X Receptor beta (RXRb), RXRB (gene 6257) (P28702 whole entry, looked up, the tested form may be a part): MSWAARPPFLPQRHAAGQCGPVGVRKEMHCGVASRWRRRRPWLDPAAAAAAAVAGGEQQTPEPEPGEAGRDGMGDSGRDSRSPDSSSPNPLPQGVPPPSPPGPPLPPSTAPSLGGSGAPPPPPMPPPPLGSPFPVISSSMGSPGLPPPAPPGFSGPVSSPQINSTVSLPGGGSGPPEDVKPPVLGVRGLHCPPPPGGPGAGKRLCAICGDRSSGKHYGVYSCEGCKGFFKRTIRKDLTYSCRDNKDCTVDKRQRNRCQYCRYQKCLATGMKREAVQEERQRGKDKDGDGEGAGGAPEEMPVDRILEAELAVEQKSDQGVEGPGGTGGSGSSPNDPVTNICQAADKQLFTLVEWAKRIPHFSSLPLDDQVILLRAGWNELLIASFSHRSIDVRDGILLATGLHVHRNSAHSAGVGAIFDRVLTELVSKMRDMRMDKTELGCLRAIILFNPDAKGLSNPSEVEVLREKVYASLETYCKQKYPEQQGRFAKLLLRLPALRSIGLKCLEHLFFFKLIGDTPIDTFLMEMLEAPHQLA
# Method in brief: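 HepG2 cells were transiently transfected with multiplexed GAL4-UAS reporters and a chimeric RXRb-Gal4 construct, then exposed for 24 h. Reporter mRNA was quantified by RT-PCR, FAM labeling, HpaI digestion and capillary electrophoresis; gain of signal was scored against DMSO.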
# [5] = target: human Thyroid Receptor alpha (THRa1), THRA (gene 7067) (UniProt P10827); assay: ATG_THRa1_TRANS: Attagene TRANS-FACTORIAL HepG2 Assay for human Thyroid Receptor alpha (THRa1) (AID 2283014; active means hit-call score of the fitted dose curve at least 0.9, where 1 is the maximum)
# Chain of human Thyroid Receptor alpha (THRa1), THRA (gene 7067) (P10827 whole entry, looked up, the tested form may be a part): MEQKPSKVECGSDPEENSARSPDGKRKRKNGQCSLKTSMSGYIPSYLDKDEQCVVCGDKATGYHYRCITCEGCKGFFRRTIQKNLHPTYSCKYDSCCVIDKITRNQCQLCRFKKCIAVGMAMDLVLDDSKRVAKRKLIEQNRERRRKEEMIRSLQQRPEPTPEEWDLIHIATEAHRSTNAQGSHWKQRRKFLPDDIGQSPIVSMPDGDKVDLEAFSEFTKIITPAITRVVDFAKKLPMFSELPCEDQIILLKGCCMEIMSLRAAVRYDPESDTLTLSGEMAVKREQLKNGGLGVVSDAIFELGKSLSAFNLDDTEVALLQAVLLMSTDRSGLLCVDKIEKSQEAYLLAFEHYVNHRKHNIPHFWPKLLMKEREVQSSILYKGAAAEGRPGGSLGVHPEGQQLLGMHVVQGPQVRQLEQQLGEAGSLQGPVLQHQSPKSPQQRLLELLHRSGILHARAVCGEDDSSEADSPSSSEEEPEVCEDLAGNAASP
# Method in brief: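 Reporter transcript induction, read by capillary electrophoresis of 6-FAM-labelled RT-PCR products, reflects activity of a transfected THRa1-Gal4 fusion in HepG2 liver cells. Cells were dosed for 24 h; activity was fitted in the positive direction against DMSO.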
# [6] = read-out: E-selectin (Homo sapiens) (UniProt P16581); assay: BSK_3C_Eselectin: BioMAP Diversity Plus: 3C Assay for Eselectin Biomarker Activity (AID 2283015); conditions: primary human endothelial cells (HUVEC); actives raise or lower the signal;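 on outcome: cell surface E-selectin protein quantified by ELISA 24 h after dosing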
# Method in brief: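 ELISA read-out of E-selectin on endothelial monolayers after 24 h chemical treatment. Human umbilical vein primary cells served as the system, with DMSO defining baseline activity for bidirectional fitting.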
# [7] = read-out: Monocyte Chemoattractant Protein-1 (MCP1), CCL2 (gene 6347); assay: BSK_3C_MCP1: BioMAP Diversity Plus: 3C Assay for Monocyte Chemoattractant Protein-1 (MCP1) Biomarker Activity (AID 2283017); conditions: primary human endothelial cells (HUVEC); actives raise or lower the signal
# Method in brief: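 ELISA read-out of MCP-1 from human umbilical vein endothelial cell cultures harvested 24 h post-dosing. Gain or loss of signal was fitted relative to DMSO.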
# [8] = read-out: Monocyte Chemoattractant Protein-1 (MCP1), CCL2 (gene 6347); assay: BSK_4H_MCP1: BioMAP Diversity Plus: 4H Assay for Monocyte Chemoattractant Protein-1 (MCP1) Biomarker Activity (AID 2283018); conditions: primary human endothelial cells (HUVEC); actives raise or lower the signal
# Method in brief: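 Human umbilical vein endothelial cells (4H system) exposed to chemicals for 24 h in 96-well format. MCP-1 measured by ELISA; bidirectional fitting against DMSO, with SRB total-protein staining in parallel cultures for cytotoxicity.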
# [9] = read-out: Human Leukocyte Antigen - DR isotype (HLADR), HLA-DRA (gene 3122); assay: BSK_3C_HLADR: BioMAP Diversity Plus: 3C Assay for Human Leukocyte Antigen - DR isotype (HLADR) Biomarker Activity (AID 2283019); conditions: primary human endothelial cells (HUVEC); actives raise or lower the signal;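 on outcome: ELISA of cell-surface HLA-DR on HUVEC 24 h after dosing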
# Method in brief: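 ELISA readout of surface HLA-DR on human umbilical vein endothelium, taken 24 h after chemical treatment. Gain- and loss-of-signal were both fitted relative to DMSO.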
# [10] = read-out: Interleukin-8 (IL8), CXCL8 (gene 3576); assay: BSK_3C_IL8: BioMAP Diversity Plus: 3C Assay for Interleukin-8 (IL8) Biomarker Activity (AID 2283020); conditions: primary human endothelial cells (HUVEC); actives raise or lower the signal
# Method in brief: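 Primary human umbilical vein endothelial cells were dosed for 24 h. IL-8 was quantified by ELISA and fitted bidirectionally against DMSO. Cytotoxicity was assessed in parallel cultures by SRB staining at 560 nm.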
# [11] = read-out: Monokine induced gamma interferon (MIG), CXCL9 (gene 4283); assay: BSK_3C_MIG: BioMAP Diversity Plus: 3C Assay for Monokine induced gamma interferon (MIG) Biomarker Activity (AID 2283021); conditions: primary human endothelial cells (HUVEC); actives raise or lower the signal;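 on AC50: MIG protein level measured by immunoassay in the treated endothelial cultures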
# Method in brief: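 HUVEC primary endothelial cultures dosed with chemical; MIG quantified by ELISA at 24 h. Data fitted bidirectionally against DMSO control, with parallel SRB total-protein staining for cytotoxicity.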
# [12] = BSK_3C_SRB: Viability Assessment in the BioMAP Diversity Plus: 3C Assay (AID 2283023); conditions: primary human endothelial cells (HUVEC);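 further: fitted both ways against DMSO so a hit may be signal rise or drop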
# Method in brief: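 Absorbance at 560 nm of sulforhodamine B-stained (0.1%) total protein served as a cytotoxicity readout in human umbilical vein endothelial cells, 24 h after chemical treatment. Signal was fitted bidirectionally relative to DMSO.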
# [13] = read-out: Matrix Metallopeptidase 1 (MMP1), MMP1 (gene 4312); assay: BSK_BE3C_MMP1: BioMAP Diversity Plus: BE3C Assay for Matrix Metallopeptidase 1 (MMP1) Biomarker Activity (AID 2283024); conditions: primary human bronchial epithelial cells; actives raise or lower the signal
# Method in brief: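 Human primary bronchial epithelial cells (BE3C system) dosed for 24 h; MMP-1 quantified by ELISA. Bidirectional fit against DMSO; cytotoxicity tracked in parallel cultures by SRB total-protein staining.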
# [14] = BSK_3C_Vis: BioMAP Diversity Plus: 3C Assay for Morphology Visualization (AID 2283025); conditions: primary human endothelial cells (HUVEC);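 further: fitted both ways so gain or loss versus DMSO counts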;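 on AC50: light microscopy image of cell morphology used as background control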
# Method in brief: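 Human umbilical vein endothelial cell morphology was inspected by light microscopy 24 h after chemical dosing; scored bidirectionally relative to DMSO.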
# [15] = read-out: Interleukin-1 alpha (IL1a), IL1A (gene 3552); assay: BSK_BE3C_IL1a: BioMAP Diversity Plus: BE3C Assay for Interleukin-1 alpha (IL1a) Biomarker Activity (AID 2283016); conditions: primary human bronchial epithelial cells; actives raise or lower the signal
# Method in brief: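 Human primary bronchial epithelial cells, 24 h chemical exposure; IL-1a quantified by ELISA, fitted bidirectionally against DMSO. Cytotoxicity assessed in parallel by SRB total-protein staining at the time of measurement.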
# [16] = target: human Retinoic Acid Receptor gamma (RARg), RARG (gene 5916) (UniProt P13631); assay: ATG_RARg_TRANS: Attagene TRANS-FACTORIAL HepG2 Assay for human Retinoic Acid Receptor gamma (RARg) (AID 2283009; active means hit-call score of the fitted dose curve at least 0.9, where 1 is the maximum)
# Chain of human Retinoic Acid Receptor gamma (RARg), RARG (gene 5916) (P13631 whole entry, looked up, the tested form may be a part): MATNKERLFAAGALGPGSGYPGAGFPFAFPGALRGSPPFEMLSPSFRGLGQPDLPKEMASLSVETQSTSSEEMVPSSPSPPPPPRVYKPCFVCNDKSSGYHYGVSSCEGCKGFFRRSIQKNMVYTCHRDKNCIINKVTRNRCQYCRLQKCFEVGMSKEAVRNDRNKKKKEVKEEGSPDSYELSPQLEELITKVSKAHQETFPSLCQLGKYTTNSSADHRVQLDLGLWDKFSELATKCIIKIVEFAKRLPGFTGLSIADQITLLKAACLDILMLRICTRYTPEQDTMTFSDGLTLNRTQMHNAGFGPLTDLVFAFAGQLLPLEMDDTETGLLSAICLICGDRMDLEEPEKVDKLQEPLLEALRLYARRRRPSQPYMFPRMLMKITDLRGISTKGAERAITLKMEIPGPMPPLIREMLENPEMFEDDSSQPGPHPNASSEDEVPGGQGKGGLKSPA
# Method in brief: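 HepG2 transiently transfected with GAL4-UAS reporter units and chimeric NR-Gal4 constructs; 24 h compound exposure. Reporter mRNA quantified by RT-PCR, FAM labeling, HpaI digestion and capillary electrophoresis; gain-of-signal versus DMSO.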
# [17] = target: human RAR-related Orphan Receptor gamma (RORg), RORC (gene 6097) (UniProt P51449); assay: ATG_RORg_TRANS: Attagene TRANS-FACTORIAL HepG2 Assay for human RAR-related Orphan Receptor gamma (RORg) (AID 2283011; active means hit-call score of the fitted dose curve at least 0.9, where 1 is the maximum)
# Chain of human RAR-related Orphan Receptor gamma (RORg), RORC (gene 6097) (P51449 whole entry, looked up, the tested form may be a part): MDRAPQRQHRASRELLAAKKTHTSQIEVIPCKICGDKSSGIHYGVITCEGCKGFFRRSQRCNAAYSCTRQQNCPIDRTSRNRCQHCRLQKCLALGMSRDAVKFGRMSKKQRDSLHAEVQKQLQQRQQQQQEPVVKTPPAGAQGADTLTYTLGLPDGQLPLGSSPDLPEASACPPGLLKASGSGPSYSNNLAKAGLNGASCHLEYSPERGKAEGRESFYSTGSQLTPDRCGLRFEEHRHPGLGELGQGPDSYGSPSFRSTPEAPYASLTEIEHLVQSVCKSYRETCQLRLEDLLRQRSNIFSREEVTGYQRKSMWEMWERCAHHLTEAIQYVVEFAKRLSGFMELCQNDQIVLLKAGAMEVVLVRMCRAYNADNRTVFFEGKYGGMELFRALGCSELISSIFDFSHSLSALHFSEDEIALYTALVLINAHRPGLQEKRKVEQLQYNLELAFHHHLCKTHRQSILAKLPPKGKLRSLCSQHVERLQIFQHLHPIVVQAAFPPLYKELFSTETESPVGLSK
# Method in brief: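 First, HepG2 liver cells were transfected with GAL4-UAS-driven reporter constructs and the RORg-Gal4 fusion. Next, they were treated with chemical for 24 h. Finally, reporter mRNA was quantified by RT-PCR and capillary electrophoresis, with upward activity fitted against DMSO.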
# [18] = target: human Vitamin D Receptor (VDR), VDR (gene 7421) (UniProt P11473); assay: ATG_VDR_TRANS: Attagene TRANS-FACTORIAL HepG2 Assay for human Vitamin D Receptor (VDR) (AID 2283022; active means hit-call score of the fitted dose curve at least 0.9, where 1 is the maximum)
# Chain of human Vitamin D Receptor (VDR), VDR (gene 7421) (P11473 whole entry, looked up, the tested form may be a part): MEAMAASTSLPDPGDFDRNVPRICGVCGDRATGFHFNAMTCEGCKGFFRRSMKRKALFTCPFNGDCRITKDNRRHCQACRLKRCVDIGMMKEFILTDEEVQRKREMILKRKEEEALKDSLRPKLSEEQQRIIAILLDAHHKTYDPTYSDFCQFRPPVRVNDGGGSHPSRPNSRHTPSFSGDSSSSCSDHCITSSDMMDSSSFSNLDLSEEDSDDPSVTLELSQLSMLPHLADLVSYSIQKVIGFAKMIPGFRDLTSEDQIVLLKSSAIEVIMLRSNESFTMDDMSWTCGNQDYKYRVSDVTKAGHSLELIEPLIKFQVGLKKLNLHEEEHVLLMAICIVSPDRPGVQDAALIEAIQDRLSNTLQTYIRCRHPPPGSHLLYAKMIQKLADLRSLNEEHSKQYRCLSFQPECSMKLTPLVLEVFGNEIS
# Method in brief: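 Steps: transfect HepG2 with GAL4-UAS-driven reporter constructs; dose compounds 24 h; isolate RNA, reverse-transcribe, PCR-amplify with 6-FAM-labelled primer extension and HpaI digestion; quantify fragments by capillary electrophoresis relative to DMSO.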
# [19] = target: Nuclear receptor subfamily 1 group I member 2 (Homo sapiens) (UniProt O75469); assay: ATG_PXR_TRANS: Attagene TRANS-FACTORIAL HepG2 Assay for human Pregnane X Receptor (PXR) (AID 2283008; active means hit-call score of the fitted dose curve at least 0.9, where 1 is the maximum)
# Chain of Nuclear receptor subfamily 1 group I member 2 (Homo sapiens) (O75469 whole entry, looked up, the tested form may be a part): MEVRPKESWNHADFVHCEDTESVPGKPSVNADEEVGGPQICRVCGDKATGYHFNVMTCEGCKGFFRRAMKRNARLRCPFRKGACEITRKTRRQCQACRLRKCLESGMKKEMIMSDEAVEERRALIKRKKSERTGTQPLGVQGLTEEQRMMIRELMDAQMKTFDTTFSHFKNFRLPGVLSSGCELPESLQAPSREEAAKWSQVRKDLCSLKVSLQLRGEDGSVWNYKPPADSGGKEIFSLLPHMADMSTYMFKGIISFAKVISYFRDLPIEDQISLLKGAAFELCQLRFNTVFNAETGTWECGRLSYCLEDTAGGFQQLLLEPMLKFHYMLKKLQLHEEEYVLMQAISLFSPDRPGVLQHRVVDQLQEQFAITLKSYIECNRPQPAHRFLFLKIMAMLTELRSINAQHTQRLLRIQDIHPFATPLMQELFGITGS
# Method in brief: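 Measures mRNA induction of a GAL4-UAS-driven reporter in human HepG2 cells transiently expressing PXR fused to Gal4, following 24 h treatment. DMSO served as negative control and baseline.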
# Chain of E-selectin (Homo sapiens) (P16581 whole entry, looked up): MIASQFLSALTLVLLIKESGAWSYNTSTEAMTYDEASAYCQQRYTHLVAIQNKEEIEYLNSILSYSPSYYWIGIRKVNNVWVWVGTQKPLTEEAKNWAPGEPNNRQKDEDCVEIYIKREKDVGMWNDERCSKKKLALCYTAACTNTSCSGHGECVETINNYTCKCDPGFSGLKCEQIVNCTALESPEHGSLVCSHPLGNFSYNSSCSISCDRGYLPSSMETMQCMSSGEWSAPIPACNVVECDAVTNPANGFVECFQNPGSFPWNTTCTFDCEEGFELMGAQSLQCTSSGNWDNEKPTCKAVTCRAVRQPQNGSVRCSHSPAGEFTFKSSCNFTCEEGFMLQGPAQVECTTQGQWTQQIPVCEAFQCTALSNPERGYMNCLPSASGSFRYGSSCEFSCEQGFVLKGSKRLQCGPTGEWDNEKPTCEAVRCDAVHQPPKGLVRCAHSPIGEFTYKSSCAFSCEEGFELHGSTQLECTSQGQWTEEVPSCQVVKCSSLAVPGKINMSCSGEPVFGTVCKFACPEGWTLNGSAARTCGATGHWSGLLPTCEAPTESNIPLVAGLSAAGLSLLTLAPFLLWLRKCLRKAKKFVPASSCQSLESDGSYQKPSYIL
smiles,measurement,setting,value
O=C(Nc1ccccc1)c1ccccc1I,outcome,[1],inactive
same,AC50,[2],17.8 µM (active)
same,outcome,[3],inactive
same,outcome,[4],inactive
same,outcome,[5],inactive
same,outcome,[6],inactive
same,outcome,[7],inactive
same,outcome,[8],inactive
same,outcome,[9],inactive
same,outcome,[10],inactive
same,outcome,[11],inactive
same,outcome,[12],inactive
same,outcome,[13],inactive
same,outcome,[14],inactive
CC(C)(O)c1cnn2c(-c3ccc(F)c(-c4c(F)cccc4C#N)c3)cnc2n1,AC50,[1],33.8 µM (active)
same,outcome,[2],inactive
same,outcome,[3],inactive
same,outcome,[6],inactive
same,AC50,[15],31.6 µM (active)
same,AC50,[7],26.4 µM (active)
same,outcome,[8],inactive
same,AC50,[9],30.4 µM (active)
same,AC50,[10],20 µM (active)
same,outcome,[11],inactive
same,AC50,[12],30.4 µM (active)
same,outcome,[13],inactive
same,AC50,[14],37.5 µM (active)
O=[N+]([O-])C(Br)(CO)CO,AC50,[1],5.94 µM (active)
same,outcome,[2],inactive
same,outcome,[16],inactive
same,outcome,[17],inactive
same,outcome,[3],inactive
same,outcome,[4],inactive
same,outcome,[5],inactive
same,AC50,[6],32.6 µM (active)
same,outcome,[15],inactive
same,AC50,[7],30.5 µM (active)
same,AC50,[8],28.9 µM (active)
same,AC50,[9],16.5 µM (active)
same,AC50,[10],35.8 µM (active)
same,AC50,[11],34.9 µM (active)
same,outcome,[18],inactive
same,AC50,[12],15.3 µM (active)
same,AC50,[14],37.5 µM (active)
ClC1=C(Cl)C2(Cl)C3C(Cl)C=CC3C1(Cl)C2(Cl)Cl (stereo not given),AC50,[1],7.84 µM (active)
same,outcome,[2],inactive
same,outcome,[16],inactive
same,outcome,[3],inactive
same,outcome,[4],inactive
same,AC50,[6],26.8 µM (active)
same,AC50,[7],30 µM (active)
same,AC50,[8],24.1 µM (active)
same,AC50,[9],22.7 µM (active)
same,AC50,[10],32.7 µM (active)
same,AC50,[11],35.7 µM (active)
same,AC50,[12],28.7 µM (active)
same,outcome,[13],inactive
same,AC50,[14],37.3 µM (active)
CC(C)COC(=O)c1ccccc1C(=O)OCC(C)C,AC50,[1],28.6 µM (active)
same,AC50,[2],44.6 µM (active)
same,outcome,[3],inactive
same,AC50,[4],43.6 µM (active)
same,AC50,[6],28.8 µM (active)
same,outcome,[15],inactive
same,AC50,[7],37 µM (active)
same,AC50,[8],20 µM (active)
same,AC50,[9],32.3 µM (active)
same,AC50,[10],31.5 µM (active)
same,outcome,[11],inactive
same,AC50,[12],31.5 µM (active)
same,outcome,[14],inactive
Nc1cc(Cl)cc(C(=O)O)c1Cl,outcome,[1],inactive
same,outcome,[2],inactive
same,outcome,[16],inactive
same,outcome,[17],inactive
same,outcome,[5],inactive
same,outcome,[6],inactive
same,outcome,[7],inactive
same,outcome,[8],inactive
same,outcome,[9],inactive
same,outcome,[10],inactive
same,outcome,[11],inactive
same,outcome,[12],inactive
same,outcome,[13],inactive
same,outcome,[14],inactive
Clc1ccc(C(c2ccc(Cl)cc2)C(Cl)Cl)cc1,AC50,[1],15.3 µM (active)
same,outcome,[2],inactive
same,AC50,[19],7.96 µM (active)
same,AC50,[4],33.4 µM (active)
same,outcome,[5],inactive
same,AC50,[6],29.7 µM (active)
same,AC50,[7],13.9 µM (active)
same,AC50,[8],10.2 µM (active)
same,AC50,[9],14.4 µM (active)
same,AC50,[10],15 µM (active)
same,AC50,[11],35.2 µM (active)
same,outcome,[18],inactive
same,AC50,[12],19.3 µM (active)
same,AC50,[14],37.3 µM (active)
CC(C)(OOC(C)(C)c1ccccc1)c1ccccc1,AC50,[1],31.1 µM (active)
same,outcome,[2],inactive
same,outcome,[16],inactive
same,outcome,[17],inactive
same,outcome,[3],inactive
same,AC50,[4],12.4 µM (active)
same,AC50,[6],26.1 µM (active)
same,AC50,[7],15.8 µM (active)
same,AC50,[8],26.5 µM (active)
same,AC50,[9],24.6 µM (active)
same,AC50,[10],29.8 µM (active)
same,AC50,[11],29.3 µM (active)
same,outcome,[18],inactive
same,AC50,[12],36.5 µM (active)
same,AC50,[13],11.4 µM (active)
same,AC50,[14],37.5 µM (active)
